TRPV1 potentiator: HTS Assay for Compounds that Act as Potentiators of the Vanilloid Receptor 1. AID 540277, 2011. Transient receptor potential cation channel subfamily V member 1 (Homo sapiens), Q8NER1. potentiation, % at 8.33 µM. 320,000 compounds, 0.02% hits. TRPV1-expressing cells, Fluo-8 calcium influx, capsaicin EC20 potentiation; in the data active means potentiation above about 80%; inconclusive means between about 30% and that limit; further: 0% is about no effect
Target sequence (Q8NER1 whole entry, looked up): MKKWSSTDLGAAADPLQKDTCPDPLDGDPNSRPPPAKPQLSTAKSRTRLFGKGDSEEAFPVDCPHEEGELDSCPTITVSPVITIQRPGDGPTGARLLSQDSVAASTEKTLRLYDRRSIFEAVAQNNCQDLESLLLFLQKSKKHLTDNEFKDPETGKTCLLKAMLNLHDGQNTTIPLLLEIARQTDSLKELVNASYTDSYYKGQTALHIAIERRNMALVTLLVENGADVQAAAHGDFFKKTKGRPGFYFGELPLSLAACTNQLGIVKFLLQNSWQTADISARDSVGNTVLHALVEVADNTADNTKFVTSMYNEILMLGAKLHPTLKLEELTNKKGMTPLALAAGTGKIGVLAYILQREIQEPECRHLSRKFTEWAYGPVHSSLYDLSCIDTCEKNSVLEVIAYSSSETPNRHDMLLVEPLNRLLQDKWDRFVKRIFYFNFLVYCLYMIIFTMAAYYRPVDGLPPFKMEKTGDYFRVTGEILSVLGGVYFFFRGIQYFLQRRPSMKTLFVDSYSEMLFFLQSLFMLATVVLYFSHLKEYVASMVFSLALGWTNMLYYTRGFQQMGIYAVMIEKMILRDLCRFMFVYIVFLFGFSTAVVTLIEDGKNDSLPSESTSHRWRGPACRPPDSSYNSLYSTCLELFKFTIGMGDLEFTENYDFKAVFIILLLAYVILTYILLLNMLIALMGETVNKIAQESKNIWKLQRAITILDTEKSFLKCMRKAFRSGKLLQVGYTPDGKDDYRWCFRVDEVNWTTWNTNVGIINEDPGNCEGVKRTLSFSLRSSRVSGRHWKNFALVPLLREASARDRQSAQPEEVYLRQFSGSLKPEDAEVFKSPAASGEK
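TRPV1-expressing cells were cultured overnight at 35.5C and loaded with Fluo-8 calcium dye for 40 to 90 min at room temperature. After a 10 s baseline, compound was added and calcium influx was read kinetically for 3 min (ex 480/em 520 nm).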
RORgamma inh: qHTS for inhibitors of ROR gamma transcriptional activity; Nuclear receptor ROR-gamma (Mus musculus), P51450; Drosophila S2 Gal4-RORgamma UAS-luciferase reporter, 20 h; Potency, µM (top dose mostly 53.6 µM), for the others: at the highest dose activity change, negative = inhibition, hits mostly inhibitors; 310,000 compounds, 5.4% hits; further: potency means the concentration at half of the fitted maximal effect; on the % scale 0 is the no-effect control and ±100 the full control effect; nearly all actives have a fitted effect of over 60% in size
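In this cell-based reporter format, copper sulfate (700 uM final) drives Gal4–ROR gamma fusion expression from a metallothionein promoter in Drosophila Schneider cells; compounds preincubated 1 hr, reporter read after 20 hr at ambient temperature.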
TRPV1 agonist: HTS Assay for Compounds that Act as Agonists of the Vanilloid Receptor 1 | TRPV1-expressing cells, Fluo-8 calcium influx, agonist mode | 320,000 compounds, 0.19% hits | AID 540275, 2011 | activation, % at 8.33 µM | Transient receptor potential cation channel subfamily V member 1 (Homo sapiens), Q8NER1; in the data active means activation above about 80%; inconclusive means between about 30% and that limit; further: 0% is about no effect
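Cells expressing TRPV1 were dye-loaded with Fluo-8 and read kinetically: 10 s baseline, 3 min after compound (agonist portion), then 2 min after EC20 capsaicin (allosteric enhancer portion). Calcium-bound dye fluorescence at 480/520 nm.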
uPA surface inh: qHTS for Inhibitors of Cell Surface uPA Generation; cell surface uPA generation assay, qHTS; 330,000 compounds, 0.31% hits; Potency, µM (series often up to 38.3 µM), for the others: at the highest dose activity change, negative = inhibition, actives largely listed as inhibitors; AID 540303, 2011; active means well fitted inhibition curve with a large enough effect; inconclusive means small, poorly fitted or top-dose-only effect; inactive means no such curve, though single readings can be large or run the other way; tested in mouse RAW 264.7 cells; further: potency means the concentration at half of the fitted maximal effect; on the % scale 0 is the no-effect control and ±100 the full control effect; nearly all actives have a fitted effect of over 55% in size
Gal4-VP16 FLuc: VP16 counterscreen qHTS for inhibitors of ROR gamma transcriptional activity | Drosophila S2 Gal4-VP16 UAS-luciferase, luminescence, 20 h | 310,000 compounds, 3.5% hits | Potency, µM (series often up to 53.6 µM), inactives show top-dose activity, negative = inhibition, actives largely listed as inhibitors;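 further: Gal4-VP16 expression switched on by copper sulfate through the metallothionein promoter; potency means the concentration at half of the fitted maximal effect; on the % scale 0 is the no-effect control and ±100 the full control effect; nearly all actives have a fitted effect of over 50% in size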
Numbers without * were called inactive; ? = inconclusive; . = not tested or not shown; [ ] = remark or other dose. Shown are actives, neighbours in structure and some others; about 5.8% of the full set was active somewhere. Unless noted, the call rests on the fitted dose curve; in most records, active means well fitted curve in the direction sought with a large enough effect; inconclusive means small, poorly fitted or top-dose-only effect, or another doubt; inactive means no such curve, though single readings can be large; an effect the other way counts as inactive or inconclusive.

SMILES	TRPV1 potentiator	RORgamma inh	TRPV1 agonist	uPA surface inh	Gal4-VP16 FLuc
O=[N+]([O-])c1ccc(Sc2nnnn2-c2ccccc2)nc1	3.2	3.55µM*	-3.7	-17.5%	?
CC(C)CC(=O)Nc1nc2ccc(S(C)(=O)=O)cc2s1	9.7	31.6%	2.1	-13.3%	23.9%
Cc1ccc(CNC(=O)NCc2ccccc2)cc1	-26.9	5.2%	?	0.9%	2.5%
CCCCc1ccc(NC(=S)NCCc2ccc(S(N)(=O)=O)cc2)cc1	0.2	?	?	1.5%	8.91µM*
CCNC(=S)NNC(=O)C(c1ccccc1)c1ccccc1	17.1	3.16µM*	-0.7	11.6%	11.2µM*
CC[C@@H](c1ccccc1)n1c(=O)n2n(c1=O)[C@H]1[C@H](O)[C@H]3O[C@@H]3/C(=N/OC/C=C(\C)CCC=C(C)C)[C@@H]1CC2	.	1.5%[10 µM]	.	.	-3.1%[10 µM]
CC(C)NS(=O)(=O)c1ccc(NC(=S)NC(=O)c2ccc(-c3ccccc3)cc2)cc1	-7.7	7.08µM*	1.4	.	?
Cc1cc(C)cc(OCC(=O)N/N=C/c2ccccn2)c1	1.1	-21.1%	11.5	-7.9%	-4.4%
O=C(N[C@@H](Cc1ccccc1)C(=O)N1CCN(S(=O)(=O)c2ccccc2F)CC1)c1ccco1	.	.	.	0.6%	.
CCCCCCCC#Cc1ccccc1/C=N/S(=O)C(C)(C)C (stereo unspecified)	.	-15.1%[10 µM]	.	.	0.7%[10 µM]
CCSc1ccccc1-c1nc(-c2ccncc2)no1	3.8	-9.6%	13.2	2.9%	4.8%
Cc1cc(C(=O)COC(=O)c2nccnc2N)c(C)n1C	6.9	10µM*	-1.2	-3.6%	?
COc1ccc(Cn2c(SCc3cc(C)ccc3C)nc3cc(OC)c(OC)cc3c2=N)cc1	6.5	34.2%	-2.6	0.7%	-6.2%
CCC(CC)COC(=O)C1=C(C)NC(=O)NC1c1cccc([N+](=O)[O-])c1 (stereo unspecified)	-22.1	?	?	-2.8%	?
O=C(Cc1ccc(Cl)c(Cl)c1)NNC(=S)NCC1CCCO1 (stereo unspecified)	-3.9	?	0.5	-1.3%	-14.1%
C[C@H](c1ccccc1)N1C(=O)[C@H]2[C@@H]3[C@H](O)[C@H](O)CC(=O)[C@H]3CC[C@H]2C1=O	.	-0.9%[10 µM]	.	.	-3.0%[10 µM]
C/C(=N\NC(=S)NCCc1ccccc1)c1ccc(Cl)cc1Cl	2.0	1.78µM*	1.9	-2.1%	6.31µM*
CC(C)c1ccc(CNC(=O)C(=O)Nc2nccs2)cc1	6.3	-36.1%	-1.7	-0.8%	21.1%[10 µM]
Cc1cc(C(C)(C)C)cc(S(=O)(=O)NCC(=O)O)c1C	-2.2	-32.5%	1.9	-4.3%	2.1%
OC(CCCN1CCC(O)(c2ccc(Cl)cc2)CC1)c1ccc(F)cc1 (stereo unspecified)	-1.5	-14.3%	3.7	-12.3%	-9.0%
S=c1[nH]nc(-c2ccco2)n1-c1ccc(Br)cc1	.	.	.	8.4%	.
Cc1nc2cc(C(=O)N3CCN(C)CC3)ccc2n1C	-3.1	-15.8%	1.5	-14.5%	1.1%
Cc1c(C(C)C)c(=O)n(-c2ccc(S(=O)(=O)NCc3ccccc3)cc2)n1C	-7.8	?	15.3	-1.4%	7.94µM*
O=[N+]([O-])c1ccc(CSc2ccc(S(=O)(=O)N3CCCCCC3)cn2)cc1	7.6	.	1.9	4.3%	.
Cc1cc2c(NC(=O)Nc3ccccc3)cccc2nn1	11.6	-4.8%	86.6*	-1.7%	-5.5%
SMILES	TRPV1 potentiator	RORgamma inh	TRPV1 agonist	uPA surface inh	Gal4-VP16 FLuc
O=C(CCN1CCOCC1)c1ccc(Br)cc1	0.8	?	0.7	-4.0%	12.6µM*
O=C(c1ccc(N2CCN(C(=O)c3ccc(F)c(F)c3)CC2)cc1)c1cccc(F)c1	-6.9	1.78µM*	?	-11.5%	?
C[C@H]1[C@H](C)CC[C@]2(C(=O)O)CC[C@]3(C)C(=CCC4[C@@]5(C)C[C@@H](O)[C@H](O)[C@@](C)(CO)[C@@H]5CC[C@]43C)[C@H]12 (stereo partly specified)	.	11.2µM*	.	.	-5.8%
Cn1c(=O)[nH]c(=O)c2c1nc(N1CCNCC1)n2Cc1cccc2ccccc12	8.7	-17.8%	-2.0	5.9%	-9.7%
Cc1ccc2nc(Nc3nc(=O)c4ccccc4n3C)nc(C)c2c1	?	0.794µM*	-0.1	.	1µM*
COC(=O)[C@@]1(Cc2ccccc2)[C@H]2c3cc(C(=O)N(C)C)n(CCN4CNCC4=O)c3C[C@H]2CN1C(=O)c1ccccc1	.	11.1%	.	.	-7.5%
O=C(CSc1nnc(NC(=O)c2ccccc2F)s1)NCC1CCCO1 (stereo unspecified)	10.2	-16.1%	0.5	6.31µM*	-5.5%
Cc1ccc(OCc2cc(C(=O)NC(C)Cc3cccnc3)no2)cc1C (stereo unspecified)	-9.5	?	2.7	-3.8%	-14.3%
COc1cc(C(=O)Nc2nc(C)c(Cc3ccc4c(c3)OCO4)s2)cc(OC)c1OC	6.4	7.94µM*	1.0	?	?
CCN(CC)CCCn1c(-c2ccccc2)nc2c(NCCOC)nc(C)nc21	.	-11.1%	.	.	-1.2%
CCOc1ccc(NC(=O)CC2S/C(=N/N=C3CCCCCC3)NC2=O)cc1 (stereo unspecified)	21.7	20µM*	-2.6	-4.2%	11.2µM*
CNC(=S)N/N=C(\C)c1ccc2c(c1)OCO2	5.0	7.08µM*	2.3	3.7%	?
CN(C)c1ccc(-c2n[nH]c(=S)n2-c2ccccc2)cc1	-7.5	2.24µM*	7.9	-6.3%	?
COc1cc(OC)cc(-c2nnc3n2N=C(c2ccccc2OC)CS3)c1	.	12.4%	.	.	-0.4%
NC(=O)c1cc(Br)cc2c3c([nH]c12)CCCC3	1.2	-11.9%	1.2	-5.0%	17.8µM*
S=C(Nc1cc(Cl)cc(Cl)c1)N1CCCC1	-8.7	5.01µM*	28.1	-1.7%	?
CSCCC(NC(=O)c1ccccc1Br)C(=O)N1CCCC(C(F)(F)F)C1 (stereo unspecified)	2.7	-27.9%	3.2	5.5%	-0.3%
CC(C)Cn1c(-c2ccccc2F)n[nH]c1=S	24.1	5.62µM*	5.5	0.4%	10µM*
C/C(CC(=O)Nc1ccc(Cl)c(C(F)(F)F)c1)=N\NC(=O)c1ccccc1O	-11.1	?	?	-3.1%	?
COc1c[nH]n(C2CCCCC2)c(=O)c1=O	-2.9	20µM*	-0.9	.	?
C[C@H]1C=CC(=O)O[C@H]1c1ccccc1	.	-9.2%	.	2.51µM*	-0.9%
Cc1cccc(NC(=O)c2ccccc2O)c1C	-17.2	?	17.2	-12.6%	1.12µM*
O=c1[nH]c2cc3c(cc2cc1CN(Cc1ccco1)C(=S)NCC1CCCO1)OCCO3 (stereo unspecified)	-9.6	10.1%	3.8	12.6µM*	-7.8%
O=C(N/N=C/c1ccc2c(c1)OCO2)c1ccc(NC(=O)c2ccc(F)cc2)cc1	2.7	10µM*	-0.5	0.7%	0.0%
